According to PubChem BioAssay (NCI):
This is part of a sample that, as a whole, favours compounds with a hit. Of some 83,000 tested, about 20% had one in any assay.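 Results are percent growth after 48 hours of single-concentration exposure. 100 means growth as in untreated cells, lower positive values show inhibition; negative values down to -100 show cell death.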 Activity calls are given as the source filed them. The calls were made as follows: active = growth percent below 10; inactive = the rest.

Each compound was assayed on MDA-MB-468 breast (assay: NCI-60 one-dose screen, 48 h (100 = growth as untreated, 0 = no growth, -100 = all killed)). Settings: 10 µM unless noted.
With `Cn1cc(-c2csc(-c3cn(CCCN4CCCCC4)c4ccc(F)cc34)n2)c2cccnc21` the growth was 91.7% (inactive). In the case of `COc1ccc(/C=C/C(c2cc(OC)c(OC)c(OC)c2)n2cncn2)cc1O` (stereo not given), the growth is reported as 8.27% (active). For `O=c1[nH]c2ccccc2n2cc3cccnc3c12`, the growth was -5.08% (active). With `COc1ccc2nc3cc(Cl)ccc3c(Nc3cc(CN4CCCC4)c(O)c(CN4CCCC4)c3)c2n1` the growth was -53.3% (active). For `O=C1/C=C/[C@@H](O)[C@@H]2C[C@@H](O)C[C@H]2/C=C/CCC[C@H](CCc2ccccc2)O1`, the growth was -43.7% (active). For `Fc1ccc2[nH]cc(-c3nc(-c4ccsc4)cs3)c2c1`, the growth was 69.6% (inactive). For `O=[N+]([O-])c1ccccc1NCSc1ccc(Cl)cc1`, the growth was 92.1% (inactive). `CCCNC(=O)Oc1ccc(/C(=C(/C)Cc2ccc(OC)cc2)c2ccc(OCCN3CCCC3)cc2)cc1` was tested, and the growth was 69% (inactive). In the case of `Nc1ccc(C2=NN(C(=O)c3cc(-c4ccc(Cl)cc4)nc4ccccc34)C(c3ccccc3)C2)cc1` (stereo not given), the growth is reported as 7.91% (active). `Cn1c2c(c3ccc(Cl)cc31)-n1cccc1C2=O` was tested, and the growth was 104% (inactive). With `c1ccc2[nH]c(Cc3nc4ccccc4[nH]3)nc2c1` the growth was 102% (inactive). In the case of `Cc1[nH]c(C(=O)Nc2ccc(C(N)=O)cc2NC(C)C)c(Cl)c1Cl`, the growth is reported as 83.7% (inactive). `COc1cc(NCCCN=C(N)NC(N)=NC(C)C)c2ncccc2c1` was tested, and the growth was -34.2% (active). For `Cc1ccc(/C=C/C(=O)c2ccc(N)cc2)c(C)c1`, the growth was 88.7% (inactive). `COc1ccc(C/C(C)=C(/c2ccc(OCCN3CCCCCC3)cc2)c2ccc(OC(=O)c3ccccc3)cc2)cc1` was tested, and the growth was 111% (inactive). With `c1ccc(-c2ccc3ccccc3c2)cc1` the growth was 91.8% (inactive). In the case of `COC(=O)CCC/C=C\C[C@H]1C=CC(=O)/C1=C/C[C@@H](O)CCc1cccc(C(F)(F)F)c1`, the growth is reported as -14.5% (active). With `NS(=O)(=O)c1ccc(C2C3=C(CCCC3=O)OC3=C2C(=O)c2ccccc2C3=O)cc1` (stereo not given) the growth was -47.4% (active). `N#Cc1c(-c2ccc(Br)cc2)cc(-c2c[nH]c3ccccc23)nc1N` was tested, and the growth was 7.56% (active). For `COc1ccc(NC(=O)CCCCCCNC(=O)C(O)(O)C(F)(F)F)cc1`, the growth was 31.8% (inactive). In the case of `Cc1cccc(Oc2ccc(Nc3ncnc4ccc(NC(=O)CNCCO)cc34)cc2Cl)c1`, the growth is reported as -21.9% (active). `C=C(C)[C@@H]1C[C@H](O)Cc2cc(Cl)cc(Cl)c2N1` was tested, and the growth was 97.5% (inactive). `NS(=O)(=O)c1ccc(CN2C(=O)c3cccc4cccc(c34)C2=O)cc1` was tested, and the growth was 98.2% (inactive). In the case of `C#CCn1cnc2cnc(Nc3cccc(NC(=O)C=C)c3)nc21`, the growth is reported as 55.1% [6.25 µM] (inactive). For `NC(=N\N=C/Cc1ccccc1)/C(N)=N\N=C\Cc1ccccc1`, the growth was 112% (inactive). With `NC(=O)Nc1ccc2ncnc(Nc3cccc(O)c3)c2c1` the growth was 67.9% (inactive). `CN1CCN(C(=O)[C@]23CCC(C)(C)C[C@@H]2C2=CC[C@@H]4[C@@]5(C)Cc6c([nH]c7ccccc67)C(C)(C)[C@@H]5CC[C@@]4(C)[C@]2(C)CC3)CC1` was tested, and the growth was 98% (inactive). `COc1cccc(-c2nc(-c3ccc(NC(=O)OC(C)C)cc3)[nH]c2-c2ccnc(Br)c2)c1` was tested, and the growth was 18.2% (inactive). In the case of `Cc1ccc(NC(=O)c2ccc(CN3CC[C@H](N(C)C)C3)c(C(F)(F)F)c2)cc1Nc1nccc(-c2cncnc2)n1`, the growth is reported as -36.5% (active). In the case of `COc1ccc(C2CC(c3ccc(Nc4ccnc5cc(Cl)ccc45)cc3)=NN2C=O)cc1` (stereo not given), the growth is reported as 9.91% (active). `Nc1cccc(C(=O)Nc2ccc3c(O)c(N=Nc4ccc(N=Nc5ccc(S(=O)(=O)O)cc5)cc4)c(S(=O)(=O)O)cc3c2)c1` was tested, and the growth was 113% (inactive). In the case of `COc1ccc2[nH]cc(C3(c4c[nH]c5ccc(OC)cc45)C(=O)Nc4ccc(Cl)cc43)c2c1`, the growth is reported as 97.7% (inactive). In the case of `COc1cc(C2C(C#N)=C(N)OC3=C2C(=O)c2ccccc2C3=O)cc(OC)c1OC` (stereo not given), the growth is reported as 42.4% (inactive). With `Cc1ccc(Nc2nc(-c3ccc(F)cc3)c(C#N)c(=O)n2C)cc1` the growth was 62.1% (inactive). With `CC(=O)N[C@H](C(=O)N[C@@H](CCCNC(=N)N)C(=O)N[C@@H](CCCCN)C(=O)N[C@@H](CCCNC(=N)N)C(=O)N[C@]1(C)CCCCCC/C=C\CCC[C@@](C)(C(=O)N[C@@H](CCCNC(=N)N)C(=O)N[C@@H](CCC(=O)O)C(=O)N[C@@H](CC(C)C)C(=O)N[C@H](C(=O)N[C@@H](CCC(=O)O)C(N)=O)C(C)C)NC(=O)[C@H](CCC(N)=O)NC(=O)[C@H](CC(C)C)NC(=O)[C@H](CC(C)C)NC(=O)[C@H](CCCNC(=N)N)NC(=O)[C@H](CCCNC(=N)N)NC(=O)[C@H](CC(C)C)NC1=O)C(C)C` the growth was 20.5% (inactive). In the case of `c1ccc(-c2cc3cc4ccccc4cn3c2)cc1`, the growth is reported as 79.8% (inactive). In the case of `CCCCCCCCN(CCCCCCCC)CCCCCCNc1cc(OC)cc2cccnc12`, the growth is reported as 68.2% (inactive). `Cc1cccc(-c2nc(N(C)c3ccc4ncsc4c3)c3ccccc3n2)n1` was tested, and the growth was 51% (inactive). In the case of `COc1ccc(NC(N)=NCCCOc2ccc(F)cc2)cc1`, the growth is reported as 66.2% (inactive). `O=C(Nc1ccc(Cl)cc1)Nc1ccccc1CNc1nc(Nc2ccc(OCCN3CCCC3)cc2)ncc1Cl` was tested, and the growth was -57.4% (active).
